Screening results from PubChem BioAssay.
PNC assembly inh: High Content Assay for Compounds that inhibit the Assembly of the Perinucleolar Compartment; PC3M PTB-GFP, PNC prevalence imaging, 16 h; hits give low values; activity change (PNC), negative = inhibition, % at 10 µM; actives 3.1% (n = 140,000); AID 2417, 2010;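 active means readout at or below -70, meaning at least 70% loss of cells showing the perinucleolar compartment, a nuclear body marking cancer cells; inconclusive means readout between -30 and a set limit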;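 further: plate controls were DMSO wells for no effect and camptothecin positive control wells for full effect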
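Compounds are pinned in duplicate onto adhered PC3M cells stably expressing GFP-tagged PTB and incubated 16 h at 37 C. Cells are then fixed, nuclei stained with Hoechst, and PNC-positive cells counted.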
ALDH1A1 block: qHTS Assay for Inhibitors of Aldehyde Dehydrogenase 1 (ALDH1A1) | Aldehyde dehydrogenase 1A1 (Homo sapiens), P00352 | Purified ALDH1A1, NADH fluorescence, propionaldehyde substrate | Potency, µM (highest dose often 75.3 µM), for the others: at the top dose activity, negative = inhibition, usual class: inhibitors | actives 7.3% (n = 220,000) | AID 1030, 2008;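 further: potency means the concentration at half of the fitted maximal effect; plate controls were no enzyme wells and a reference inhibitor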
Target sequence (P00352 whole entry, looked up): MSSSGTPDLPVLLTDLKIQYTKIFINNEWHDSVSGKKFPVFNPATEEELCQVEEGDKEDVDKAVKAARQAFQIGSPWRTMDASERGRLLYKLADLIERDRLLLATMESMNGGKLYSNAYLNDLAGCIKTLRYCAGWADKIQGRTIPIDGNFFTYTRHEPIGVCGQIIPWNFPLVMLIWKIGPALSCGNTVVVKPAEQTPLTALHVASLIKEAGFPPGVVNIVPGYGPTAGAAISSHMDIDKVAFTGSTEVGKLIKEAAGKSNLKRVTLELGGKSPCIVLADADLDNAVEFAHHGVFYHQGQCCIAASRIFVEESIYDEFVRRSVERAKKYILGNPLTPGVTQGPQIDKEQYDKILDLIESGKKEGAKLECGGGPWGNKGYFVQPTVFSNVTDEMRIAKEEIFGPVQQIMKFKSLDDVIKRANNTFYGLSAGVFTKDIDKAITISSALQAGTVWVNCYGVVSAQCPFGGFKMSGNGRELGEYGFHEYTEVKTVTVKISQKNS
HPGD inh: qHTS Assay for Inhibitors of HPGD (15-Hydroxyprostaglandin Dehydrogenase). 15-hydroxyprostaglandin dehydrogenase [NAD(+)] (Homo sapiens), P15428. purified HPGD, NADH fluorescence kinetic, PGE2 substrate. Potency, µM, for the others: top-dose activity change, negative = inhibition, most hits filed as inhibitors. actives 4.3% (n = 150,000). AID 894, 2007; further: potency means the concentration at half of the fitted maximal effect
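20 nM HPGD preincubated 15 min at room temperature with compound in 50 mM Tris-HCl pH 8, 0.01% Tween 20. Started with 1 mM NAD+ and 30 uM prostaglandin E2; NADH fluorescence (360/450 nm) read 5 times over 30-s intervals, last minus first.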
The depositor's hits bear a star; ? = inconclusive; nt = no result shown; [ ] = another dose, or the depositor's remark. Most compounds without a hit are left out; they make up all but 11% or so of the library. Unless noted, the call rests on the fitted dose curve; in most records, active means well fitted inhibition curve with a large enough effect (not every such curve was filed as active); inconclusive means small, poorly fitted or top-dose-only effect, or another doubt; inactive means no such curve, though single readings can be large or run the other way. Unless noted, on the % scale 0 is the no-effect control and ±100 the full control effect.

SMILES | PNC assembly inh | ALDH1A1 block | HPGD inh
COc1ccc(Cl)cc1-c1nc(SCC(=O)NC(C)C(C)C)n[nH]1 (stereo unspecified) | nt | 7% | nt
CCC(c1nnnn1C(C)(C)C)N1CCN(c2cc(Cl)ccc2C)CC1 (stereo unspecified) | 10 | 1% | -20%
CC(C)=CCN1CCN(Cc2cnc(N3CCCC3)s2)CC1CCO (stereo unspecified) | nt | 13% | nt
C=CCc1cccc(CNc2c(C)cc(C)cc2C)c1O | nt | 3% | nt
CC(=O)c1sc(NC(=O)COc2ccc(Cl)cc2Cl)nc1C | nt | 11µM* | nt
O=C(C[n+]1cc(-c2ccccc2)n2c1CCC2)N1c2ccccc2Sc2ccccc21 | -119* | ? | 1%
CNC(=S)N(Cc1ccc(OC)cc1)Cc1cc2ccc(C)cc2[nH]c1=O | nt | -8% | nt
S=c1[nH]nc(-c2ccco2)n1/N=C/c1ccccc1Cl | -20 | 10µM* | nt
Cn1c(=O)c(Nc2ccc(O)cc2)c2c3c(cccc31)C(=O)c1ccccc1-2 | -18 | -2% | 25µM*
O=C(CSc1nc2nc3c(cc2c(=O)n1-c1ccccc1)CCCC3)Nc1ccccc1 | 28 | ? | -24%
CC1=C/C(=C\c2ccc(Br)o2)C(=O)O1 | ? | -4% | -7%
COc1ccc(C/C(C)=N/NC(=O)c2ccc(C)cc2C)cc1 | nt | 1% | nt
Clc1ccc(-c2cn3cccnc3n2)cc1Cl | -29 | ? | ?
COc1ccc2c(c1)O[C@@H](c1cccc(C(F)(F)F)c1)[C@H](OC(=O)NCc1ccc3c(c1)OCO3)C2=O | nt | -8% | -6%
COc1ccc(CCn2c(-c3cc([N+](=O)[O-])cc([N+](=O)[O-])c3)nc3nc4ccccc4nc32)cc1OC | -18 | 19% | -5%
CC(C)NC(=O)c1sc2nc3c(c(-c4cccs4)c2c1N)CN(C)CC3 | 32 | -11% | -13%
Cc1cc(-c2nsc(=O)o2)c(S(C)(=O)=O)s1 | 24 | 2.8µM* | 4.5µM*
O=C(O)CSCC(=O)NCc1ccccc1 | 6 | -11% | -4%
CCN1CCN(C(c2cccs2)C(C)NC(=O)c2cccnc2)CC1 (stereo unspecified) | 37 | 3% | -8%
CCOC(=O)c1ccc(NS(=O)(=O)CC)cc1 | 5 | 5% | 14µM*
C=CCn1c(-c2csc(-c3ccc(Cl)cc3)n2)n[nH]c1=S | ? | ? | -24%
c1ccc(C(c2ccccc2)N2CCCC3(CCNCC3)C2)cc1 | nt | 2% | -2%
CCCc1nc(S(=O)(=O)Cc2ccc(Cl)cc2Cl)n[nH]1 | -116* | -4% | nt
CN(/N=C/c1ccc([N+](=O)[O-])o1)c1ccccc1 | nt | 0% | nt
COc1cccc(-n2cnnn2)c1 | 10 | 0% | -6%
SMILES | PNC assembly inh | ALDH1A1 block | HPGD inh
Cc1nc(SCC(=O)NCc2ccco2)c2c3c(sc2n1)CCCC3 | ? | 10µM* | 14µM*
COc1ccccc1OC(=O)c1ccc2nsnc2c1 | -81* | -6% | -14%
CCCN1C2=NCCN2c2cc(C)c(C)cc21 | -23 | 6% | -9%
Oc1ccc(/C=N/Nc2ccccc2)cc1 | nt | 20µM* | nt
CC(C)(C)NC(=O)Cn1c(SCC(=O)NCc2cccs2)nc2ccccc21 | 52 | 1% | 2%
O=C(COc1ccc(S(=O)(=O)NC2CCCCC2)cc1)NCCC1=CCCCC1 | 15 | 7.1µM* | -6%
CSCCC(NC(=O)c1ccccc1)C(=O)NC1CCCC1 (stereo unspecified) | -84* | 0% | -6%
CCOC(=O)C1=C(N)OC2=C(C(=O)CC(C)(C)C2)C1c1cccs1 (stereo unspecified) | 10 | ? | -21%
Cn1c(=O)c2c(nc(NC3CCCCC3)n2CC(O)COc2ccccc2)n(C)c1=O (stereo unspecified) | 14 | ? | -7%
Cc1cccc(NC(=S)NNC(=O)c2ccc3c(c2)OCO3)c1 | 25 | ? | -14%
CCN(CC)S(=O)(=O)c1cccc(C(=O)NC(C(=O)Nc2nnc(C)s2)C(C)C)c1 (stereo unspecified) | 51 | -10% | -7%
Cc1c(C(=O)Nc2cccc(Cl)c2)c2ccccn2c1CCc1ccncc1 | -18 | ? | ?
CCOC(=O)c1c(N2C(=O)C3CC(C)=C(C)CC3C2=O)sc(C)c1C (stereo unspecified) | ? | 6% | 2%
N#Cc1c(-c2ccccc2)ccnc1Oc1ccccc1 | -96* | ? | -29%
COC(=O)[C@@]1(Cc2ccc(OC)cc2)[C@@H]2[C@@H](CC(=O)[C@H]2CC(=O)C(=O)N(C)C)CN1C(=O)c1ccccc1 | -88* | 18% | -5%
COc1ccc(-c2cnn(-c3ccccc3)c2N)cc1OC | ? | ? | -23%
O=S(=O)(Cc1nc2ccccc2s1)c1ccccc1 | ? | -6% | -6%
Cc1ccc(N2C(=O)CSC2c2ccccn2)cc1Cl (stereo unspecified) | -13 | ? | -15%
Cc1ccc(Cn2c(Sc3ncccn3)nc3c2c(=O)[nH]c(=O)n3C)cc1 | -24 | -2% | -5%
O=C(OCC(=O)N1CCCC1)c1ccccc1OCc1ccccc1 | 28 | 0% | 1%
Cc1ccc2sc(-c3ccc(NC(=O)CCN4C(=O)c5ccccc5C4=O)cc3)nc2c1 | -4 | 7% | -22%
Cc1ccc(N2C(=O)c3cccc4c(Oc5ccccc5[N+](=O)[O-])ccc(c34)C2=O)c(C)c1 | -11 | ? | -8%
CN(C)c1ccc(CNc2ncc(Br)cc2Br)cc1 | 4 | 3.2µM* | -21%
COc1cc(/C=C2/NC(=O)N(Cc3ccccc3F)C2=O)cc(OC)c1O | nt | 10µM* | nt
CCc1ccc(NC(=S)Nc2cc(C(=O)O)ccc2N2CC3CC(C2)c2cccc(=O)n2C3)cc1 (stereo unspecified) | nt | 18µM* | nt
SMILES | PNC assembly inh | ALDH1A1 block | HPGD inh
COc1ccc(NC(=O)N2CCCC3(CCN(S(=O)(=O)c4ccccc4)CC3)C2)cc1 | nt | 14µM* | -7%
Cc1ccc2cc(C#N)c(SCC(=O)NCc3ccco3)nc2c1 | -82* | ? | -16%
Cc1ccc(C(=O)CNc2ccc(Cl)cc2)cc1 | nt | 10µM* | nt
S=c1[nH]nc(-c2ccco2)n1/N=C/c1ccc(Cl)cc1 | ? | 22µM* | 3.5µM*
C/C(=N\NC(=O)c1ccccc1)c1cccc(Br)c1 | nt | 12% | nt
N#Cc1ccccc1-c1cncnc1NCc1cccnc1 | nt | 28µM* | ?
Cc1c(NC(=O)c2cc(CC(C)C)on2)c(=O)n(-c2ccccc2)n1C | 1 | ? | 0%
O=C(C1CCN(S(=O)(=O)c2ccc(Cl)cc2)CC1)N1CCOCC1 | ? | -2% | -15%
COc1cccc(-n2nnnc2SCC(=O)NC2CCCC2)c1 | 1 | -13% | -26%
CCn1c(=O)cc(OCC(=O)N2CCN(c3cccc(C(F)(F)F)c3)CC2)c2ccccc21 | -5 | 11µM* | ?
COC(=O)CSc1nc(C)c(Oc2ccccc2)c(=O)[nH]1 | 20 | -2% | -19%
COc1ccc(-c2nc(C)sc2CC(=O)O)cc1OC | nt | -7% | nt
O=C(NNC(=S)Nc1cccc(C(F)(F)F)c1)c1ccc(Cl)cc1Cl | -1 | 20µM* | -15%
